Experimental data reported in PubChem BioAssay AID2778 (National Center for Advancing Translational Sciences (NCATS), 2010).
Inconclusive results are not listed. The source made the active and inactive calls. Calls come from the whole dose curve; as a rule, active = well fitted inhibition curve with a large enough effect; inconclusive = small, poorly fitted or top-dose-only effect, or effect the other way; inactive = flat fitted curve, though single readings scatter.

biological target: Menin (Homo sapiens) (UniProt O00255); assay: Confirmation of Inhibitors Targeting the Menin-MLL Interaction in MLL Related Leukemias: Confirmation in an HTRF (commercial TR-FRET) Assay using His-tagged menin and biotin-labeled MLL peptide; details: His-menin / biotin-MLL peptide binding; series mostly up to 126 µM; activity change, negative = inhibition: at the top concentration
Description: qHTS Assay for Inhibitors Targeting the Menin-MLL Interaction in MLL Related Leukemias
NIH Chemical Genomics Center [NCGC]
NIH Molecular Libraries Probe Centers Network [MLPCN]
Assay Submitter (PI): Jolanta Grembecka, Tomasz Cierpicki, University of Virginia
Translocations of the MLL (Mixed Lineage Leukemia) gene are frequently found in human leukemias affecting both children and adults. Fusion of MLL to one of more than 60 genes results in generation of oncogenic proteins upregulating Hox genes, which are vital to blood cell development. Patients harboring fusion of the MLL gene suffer from aggressive leukemias and respond poorly to available therapies. All of the oncogenic fusion proteins have a preserved N-terminal fragment of MLL that has been identified to interact with menin. It has been recently discovered that association with menin is critical to the leukemogenic activity of the MLL fusion oncoproteins. Selective targeting of the menin-MLL interaction could provide an attractive therapeutic approach to develop novel drugs for MLL-related leukemias. Small molecules blocking the menin-MLL interaction should reverse the oncogenic potential of MLL fusion proteins.
We have developed and optimized a fluorescence polarization-based assay for the identification of Menin-MLL inhibitors. The assay was run employing two different MLL-derived peptides. The present assay uses a 12 amino acid peptide labeled with fluorescein at its N-terminus. This peptide consists of the menin high affinity binding motif from MLL and is potently bound by menin. Another peptide with a mutated sequence, labeled with Texas Red, was used in parallel as a less stringent screen for inhibitors.
The present assay uses an alternate technology to confirm hits from the primary screen - homogeneous time resolved fluorescence (HTRF).
The Menin protein, the MLL-wild type (w.t.) derived peptide (N-terminal 12 amino acids), the MLL-derived peptide labeled with Texas Red and the MLL-w.t. peptide labeled with Fluorescein were kindly supplied by laboratory of Dr. Jolanta Grembecka, University of Virginia. All protein and peptide solutions were stored in single use aliquots at -80C. The Eu3+ Cyrptate-conjugated mouse monoclonal antibody anti-6 Histidine (Eu3+-AB) and the Streptavidin-XL665 conjugate (XL665) were purchased from Cisbio International (Bedford, MA). All antibody and XL665 conjugate solution stocks were stored in single use aliquots at -20C. The Buffer components for all assays were purchased from Sigma-Aldrich (St. Louis, MO) and Invitrogen (Carlsbad, CA).
1. HTRF reaction buffer: 50 mM Tris-HCl pH 7.5, 50 mM NaCl, 1mM DTT.
Before use, 0.05% BSA is added.
2. His6-Menin protein, MLL-w.t. labeled with biotin.
Stored in singe use aliquots at -80C.
3. MLL-w.t. unlabeled peptide as positive control: 10 uM final in HTRF buffer.
1. Prepare His6-Menin at 200 nM, MLL-w.t.-biotin at 80 nM in HTRF buffer.
2. Prepare His6-Menin at 200 nM, MLL-w.t.-biotin at 80 nM and 10 uM MLL-w.t. unlabeled mixture in HTRF buffer.
3. Dispense 10 ul per well of reagent in step 1 in columns 2, 4-24 in a black 384 well plate, dispense 10 ul per well of reagents from steps 2 in column 1. Incubate plate at ambient for 15 minutes.
4. Transfer 1 uL per well of compound to plate and incubate at ambient for 1 hr.
5. Dispense 10uL of the donor (6His-Cryptate, 3.5 nM final conc.) and acceptor (SA_XL, 10nM final conc.) complex in the HTRF buffer with 0.01% BSA. Incubate for 1h.
% is set by controls: 0 for no effect and ±100 for the full control effect; potency is the fitted concentration of half-maximal effect.

Menin (Homo sapiens), sequence (O00255 whole entry, looked up): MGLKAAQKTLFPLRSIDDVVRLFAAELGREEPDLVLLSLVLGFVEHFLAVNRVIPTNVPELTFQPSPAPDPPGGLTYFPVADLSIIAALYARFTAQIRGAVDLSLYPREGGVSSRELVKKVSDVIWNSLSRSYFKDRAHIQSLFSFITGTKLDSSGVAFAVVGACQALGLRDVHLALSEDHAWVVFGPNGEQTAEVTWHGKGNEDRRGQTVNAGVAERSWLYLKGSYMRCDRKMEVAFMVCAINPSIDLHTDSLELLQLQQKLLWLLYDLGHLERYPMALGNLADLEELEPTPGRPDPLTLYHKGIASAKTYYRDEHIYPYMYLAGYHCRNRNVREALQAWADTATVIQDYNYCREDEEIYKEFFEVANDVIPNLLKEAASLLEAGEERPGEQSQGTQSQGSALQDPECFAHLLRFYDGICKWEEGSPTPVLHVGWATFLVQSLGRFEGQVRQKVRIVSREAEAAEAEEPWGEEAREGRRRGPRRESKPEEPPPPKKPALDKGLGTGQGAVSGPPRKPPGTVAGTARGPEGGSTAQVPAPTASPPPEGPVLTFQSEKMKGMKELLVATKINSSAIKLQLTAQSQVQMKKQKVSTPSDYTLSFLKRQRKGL

Compound	activity change, negative = inhibition	Potency
CCOP(=O)(OCC)C(NC(=O)c1ccccc1C)C(Cl)(Cl)Cl (stereo unspecified)	-1.29% [at 383 µM] (inactive)	
C[C@@H]1CC[C@@]2(NC1)O[C@H]1C[C@H]3[C@@H]4CC=C5C[C@@H](O)CC[C@]5(C)[C@H]4CC[C@]3(C)[C@H]1[C@@H]2C	3.39% (inactive)	
COc1ccc(C(O)P(=O)(Oc2ccccc2)Oc2ccccc2)cc1 (stereo unspecified)	-5.29% [at 383 µM] (inactive)	
C[N+](C)(C)CC#CCN1CCCC1=O	1.22% [at 383 µM] (inactive)	
CCOC(=O)Cc1csc(NC(=O)c2c(O)c3ccccc3n(CCC(C)C)c2=O)n1	-27.4% (inactive)	
O=C(Nc1ccc2ccccc2c1)c1nn(C23CC4CC(CC(C4)C2)C3)cc1Br	-23.2% (inactive)	
CC[C@]12C=CCN3CC[C@@]4(c5ccc(OC)cc5N(C)[C@H]4[C@@](O)(C(=O)OC)[C@@H]1OC(C)=O)C32 (stereo partly specified)	4.48% (inactive)	
COc1cc(/C=N/n2cnnc2)ccc1OC(=O)N(C)C	-5.4% [at 383 µM] (inactive)	
O=C(O)CN1C(=O)CN=C(c2ccccn2)c2cc(Cl)ccc21	1.01% [at 383 µM] (inactive)	
O=C1NC(=O)C(=Cc2ccc3ccccc3c2)C(=O)N1	-10.3% [at 383 µM] (inactive)	
c1cc2cc(c1)C[n+]1ccc(c3ccccc31)NCc1ccc(cc1)CNc1cc[n+](c3ccccc13)C2		282 µM (active)
COc1cc(-c2ccc(-[n+]3nc(-c4ccccc4)nn3-c3ccc([N+](=O)[O-])cc3)c(OC)c2)ccc1-[n+]1nc(-c2ccccc2)nn1-c1ccc([N+](=O)[O-])cc1		56.2 µM (active)
O=c1oc2ccccc2c(O)c1C(c1ccccn1)c1c(O)c2ccccc2oc1=O	-2.51% (inactive)	
OC12C3C4CC5C6C4C1C6C(C53)N2CCc1cccc(F)c1 (stereo unspecified)	2.72% (inactive)	
Cc1cc(C(=O)NP(=O)(N2CCOCC2)N2CCOCC2)c(C)n1C1CC1	0.817% (inactive)	
CCCCn1c(=O)c(C(=O)Nc2ccsc2C(=O)OC)c(O)c2ccccc21	-11% (inactive)	
